Experimental findings from PubChem BioAssay (NCI) are described below.

“And” between values parts separate entries of the source, which are not always exact repeats. Equal entries are not always repeated. About 83,000 compounds went through this panel and 20% of them were active in at least one assay; those are over-represented in the sample as a whole.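 Assay: single dose, 48 h. Readout: percent growth (0 = no net growth; negative = cell death). Active: <10.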 The source made the active and inactive calls.

In this experiment the test system is MDA-MB-468 breast. Put plainly: NCI-60 one-dose screen, 48 h (100 = growth as untreated, 0 = no growth, -100 = all killed). Particulars: 10 µM unless noted.
As to `Cc1nc2cc(NC(=O)CN3CCN(CCN4C(=O)c5cccc6cccc(c56)C4=O)CC3)ccc2s1`, the growth is 38.2% (inactive).

In the case of `CCCCCCCCCCC(C)Br` (stereo unspecified), the growth was 111% (inactive). To `O=C1CC(c2ccccc2)Cc2nc3ccc(Br)cc3cc21` (stereo unspecified) belongs 0.354% (active); to `C=C(CNCCc1ccc(O)cc1)[C@@H]1CC[C@]2(COC3CCCCO3)CC[C@]3(C)[C@H](CC[C@@H]4[C@@]5(C)CCC(N)C(C)(C)[C@@H]5CC[C@]43C)[C@@H]12` (stereo partly specified), -85.6% (active).

`O=C(Cn1c2ccccc2c2ccncc21)N/N=C/c1c[nH]c2ccccc12`: the growth is 43.4% (inactive).

Regarding `COc1cccc(/C=C2\COc3ccc(-c4ccccc4)cc3C2=O)c1`, the growth was 7.82% (active).

Consider `COC1=CC(c2ccc[nH]2)=N/C1=C\c1[nH]c(C)c(C(=O)CCC(=O)Oc2ccc3c(c2)CCC2C3CC[C@]3(C)C(=O)CC[C@@H]23)c1C` (stereo partly specified), for which the growth was 76.3% (inactive). `COc1ccc(C2c3sc4c(F)cccc4c3Oc3nc[nH]c(=O)c32)cc1` (stereo unspecified): the growth is 54.6% (inactive).

Regarding `CCCCCCCCCCCCCCCCCCOc1ccccc1CC(=O)OCC[N+]1(C)CCOCC1`, the growth was 51.9% (inactive). Turning to `CC(=O)Nc1ccc(-c2ccc3c(c2)NC(=O)/C3=C\c2ccc[nH]2)cc1`, the growth is -7.08% (active). Next, `CCN1CCN(CCNc2nccc(-c3c(-c4ccc(F)c(O)c4)nc4occn34)n2)S1(=O)=O`: 23.5% (inactive); `CCOc1c(OC)cc2c(c1O)C(=O)N[C@@H]1[C@@H](O)[C@@H](O)[C@H](O)C[C@@H]21`: 94.9% (inactive); `CN(C)N=Nc1nn(C(=O)Nc2ccc(Cc3ccccc3)cc2)c2ccccc12`: 69.2% (inactive).

For the molecule `COc1nc2c(cc1S(=O)(=O)c1ccccc1)CCc1c-2cnn1-c1ccccc1`, the growth is 45.3% (inactive).

In the case of `COc1cc(OCc2cccc(Br)c2C)cc(OC)c1C=O`, the growth is 20.8% (inactive). Turning to `CCN(CC)CC(O)Cc1ccc(OC)cc1` (stereo unspecified), the growth is 97.9% (inactive). As for `OC(c1ccc(Cl)cc1)(c1ccc(Cl)cc1)C(O)(c1ccc(Cl)cc1)c1ccc(Cl)cc1`, the growth was 12.6% (inactive). Next, `O=[N+]([O-])c1cc(/C=N/Nc2nc(N/N=C/c3ccc(Cl)c([N+](=O)[O-])c3)nc(N3CCCCC3)n2)ccc1Cl`: 68.8% (inactive). Next, `O=CN1N=C(c2cccc(Nc3ccncc3)c2)CC1c1ccc2c(c1)OCO2` (stereo unspecified): 88.7% (inactive).

As for `Cc1nonc1-c1ccc2c(c1)OCO2`, the growth is 111% (inactive) and 93.8% (inactive). To `COc1cc2ncnc3c2cc1OCCCCCN(C)Cc1ccc(Br)cc1N3` belongs -26.6% (active); to `O=C1C2=C(Nc3cc(Cl)ccc3N2)OC1c1c[nH]c2ccc(COc3ccccc3)cc12` (stereo unspecified), 48.2% (inactive). To `c1ccc(CCNc2c3ccccc3nc3ccccc23)cc1` belongs -11.4% (active); to `COc1ccc(-c2cc(C(=O)N=Nc3c(O)[nH]c4ccc(Br)cc34)no2)cc1`, 103% (inactive); to `COc1ccc(/C=C/c2ccc3ccccc3n2)c(OC)c1`, 18.3% (inactive).

Regarding `CCCCCn1c(C)cc(/C=C\c2ccc3cc(C)ccc3[n+]2C)c1C`, the growth was -82.4% (active).

As for `CN1CCN(CCCNc2nccc(-c3c(-c4ccc(F)c(O)c4)nc4sccn34)n2)S1(=O)=O`, the growth is 92.9% (inactive). To `O=C(CN1CCN(c2cc3c(cc2F)c(=O)c(C(=O)O)cn3C2CC2)CC1)N/N=C/c1ccco1` belongs 104% (inactive); to `COc1cc(C(=O)N(C(C)C)C2CCCCC2)cc(OC)c1OC`, 89.8% (inactive).

Consider `CCCC(O)Cn1ncc(C(=O)OCC)c1NC(=O)NCc1cccc(C(F)(F)F)c1` (stereo unspecified), for which the growth is 79.3% (inactive). Next, `Cc1cc(C(NC(=O)CCCCCNc2cccc3c2C(=O)N(C2CCC(=O)NC2=O)C3=O)c2cccnc2)c(O)c2ncccc12` (stereo unspecified): -8.72% (active). To `CN1CCN(Cc2ccc(NC(=O)c3cncc(C#Cc4cnc(N)c5cccnc45)c3)cc2C(F)(F)F)CC1` belongs 15.8% (inactive); to `CCn1cc(C(=O)O)c(=O)c2cc(F)c(N3CCNCC3)cc21`, 93.2% (inactive). To `[2H]C1([2H])NC([2H])([2H])C([2H])([2H])N(c2ccc(Nc3ncc4cc(C(=O)N(C)C)n(C5CCCC5)c4n3)nc2)C1([2H])[2H]` belongs 99.5% (inactive). With `CN(Cc1ccccc1)c1nc(Cl)c(C2CC(c3ccc(Cl)cc3)=NN2c2cc(Cl)cc(Cl)c2)s1` (stereo unspecified), the growth is 101% (inactive). Next, `CCCn1c2cc(OCc3cn(-c4ccc(Br)cc4)nn3)ccc2c2ccnc(C)c21`: 25.6% (inactive).
